This passage reports growth results from PubChem BioAssay (NCI).

What all share (assay): NCI-60 one-dose screen, 48 h (100 = growth as untreated, 0 = no growth, -100 = all killed)
Conditions in all cases: 10 µM unless noted

Assay [1] has as its system HCT-15 colon.
Assay [2] deals with HT29 colon.
The subject of assay [3] is SNB-75 CNS.
Assay [4] has as its system SNB-19 CNS.
The test system of assay [5] is U251 CNS.
Assay [6] deals with PC-3 prostate.
Assay [7] has as its system SK-MEL-5 melanoma.
For assay [8], the system named is UACC-62 melanoma.
Assay [9] deals with LOX IMVI melanoma.
The subject of assay [10] is SK-MEL-28 melanoma.
In assay [11] the test system is SK-MEL-2 melanoma.
The subject of assay [12] is EKVX NSCLC.
For assay [13], the system named is SN12C renal.
Assay [14] concerns UO-31 renal.
In assay [15] the test system is TK-10 renal.
Assay [16] concerns ACHN renal.
In assay [17] the test system is CAKI-1 renal.
For assay [18], the system named is A498 renal.
Assay [19] relates to CCRF-CEM leukemia.
Assay [20] deals with MOLT-4 leukemia.

Compounds without any hit were thinned out: in the full panel of roughly 83,000, 20% have a hit.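 How to read the values: 0–100, growth inhibition (40 = 60% inhibited); 0, no net growth; -100 to 0, cell death (-40 = 40% of starting cells died; -100 = all dead).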 A number with no mark means an inactive call. Active and inactive are the calls of the source. How the source made its calls: active means growth percent below 10; inactive means the rest.

Consider `O=C(COc1ccc(-c2nc3cc(Cl)c(Cl)cc3[nH]2)cc1)N=Nc1c(O)[nH]c2ccc(Cl)cc12`, for which the growth in assay [1] is 80.3%; in assay [2] it was 33.4%; in assay [3] it was 68.5%; in assay [4], 56.7%; in assay [5], 34.2%; in assay [6], 61.2%. For the same compound, the growth in [7] was 85.6%; in assay [8], 91.6%; in assay [9], 60.8%; in assay [10], 73.7%; in assay [11] it was 90.2%; in assay [12], 96.8%. The growth is 74.5% in assay [13]; 94.4% in [14]; 91.4% in assay [15]; 71.8% in assay [16]; 76.3% in assay [17]; 91.3% in assay [18]. Besides, the growth in assay [19] is 24.2%; in assay [20], 47%.

For the compound `COC(=O)c1nc(-c2ccc(C)cc2)oc1S(=O)(=O)c1cccc(OC)c1`, the growth was 62% in assay [1]; 97.1% in assay [2]; 83.3% in [3]; 101% in assay [4]; 96.5% in assay [5]; 103% in assay [6]. The growth in assay [7] is 97.8%; in assay [8] it was 92.5%; in [9], 57.1%; in [10] it was 99.2%; in assay [11] it was 95.9%; in assay [12], 100%. Moreover, the growth in [13] was 85%; in assay [14] it was 90.3%; in [15] it was 64.8%; in [16], 42.8%; in assay [17] it was 69.5%; in assay [18] it was 102%. In addition, the results for the growth in assay [19] and in [20] were -9.09% (active) and -7.44% (active), respectively.

Regarding `Cc1cccc(CNc2c3ccccc3nc3ccccc23)c1`, the growth was 15.9% in [1]; 5.15% (active) in assay [2]; 37% in assay [3]; 29.7% in assay [4]; 23.7% in assay [5]; 24.9% in [6]. For the same compound, the growth in assay [7] was 19.8%; in [8], 42.8%; in assay [9], 6.25% (active); in [10], 58.8%; in assay [11], 38%; in [12], 44.5%. The growth in assay [13] was 26.1%; in assay [14] it was 14.7%; in assay [15], 38.4%; in assay [16], 15.8%; in [17], 17.7%; in assay [18] it was -2.22% (active). Besides, the growth in assay [19] was 14.8%; in assay [20], 2.32% (active).

Regarding `CCOC(=O)n1cc(-c2nonc2-c2cn(C(=O)OCC)c3ccc(Br)cc23)c2ccccc21`, the growth in assay [1] was 76.8%; in assay [2] it was 76.1%; in [3], 73.1%; in assay [4] it was 93.5%; in [5] it was 89.8%; in assay [6] it was 69%. For the same compound, the growth is 82.3% in [7]; 58.7% in assay [8]; 74.6% in assay [9]; 100% in assay [10]; 87.5% in [11]; 73.3% in assay [12]. Moreover, the growth in [13] is 88.1%; in assay [14], 46.9%; in assay [15], 90.8%; in assay [16], 64.5%; in assay [17], 60.1%; in assay [18], 82.3%. The growth in [19] is 87.7%; in [20] it was 72.2%.

In the case of `O=C(Nc1nc2ccccc2s1)c1ccc(F)cc1`, the growth was 85.5% in [1]; 108% in [2]; 96.7% in [3]; 126% in [4]; 99.7% in assay [5]; 96.6% in assay [6]. Besides, the growth was 91.3% in assay [7]; 89.5% in [8]; 101% in assay [9]; 114% in assay [10]; 114% in assay [11]; 77.8% in assay [12]. Besides, the growth in assay [13] is 108%; in assay [14], 89.1%; in [15], 125%; in assay [16], 98%; in [17] it was 62.9%; in assay [18] it was 89.8%. Also, the growth in assay [19] was 101%; in [20], 100%.

For the compound `Cc1nc2sc(C(=O)Nc3cccc4ccccc34)c(N)c2cc1C(O)c1ccccc1` (stereo not given), the growth in assay [1] is 13.1%; in assay [2], 10.5%; in assay [3], 68.8%; in [4] it was 26.2%; in assay [5] it was 1.5% (active); in assay [6] it was 14.8%. Moreover, the growth in [7] was -53.1% (active); in [8], 17.8%; in [9] it was 21.4%; in assay [10], 54.3%; in assay [11], 25.3%; in assay [12], 39.4%. For the same compound, the growth is 12.7% in [13]; 33.4% in assay [14]; 52.6% in assay [15]; 24.4% in [16]; 29.5% in assay [17]; -13.7% (active) in assay [18]. Also, the growth was 6.95% (active) in assay [19] and 6.27% (active) in assay [20].

For `CC(C)=CCC[C@](C)(O)[C@H]1CC[C@]2(C)[C@@H]1CC[C@@H]1[C@@]3(C)C/C(=C/c4ccco4)C(=O)C(C)(C)[C@@H]3CC[C@]12C`, the growth in [1] is 110%; in assay [2], 111%; in assay [3] it was 92.7%; in assay [4] it was 103%; in assay [5], 101%; in assay [6] it was 97.4%. Further, the growth in [7] was 102%; in [8], 91.7%; in assay [9], 101%; in assay [10] it was 102%; in assay [11], 109%; in assay [12], 101%. The growth in [13] is 97%; in assay [14], 88.7%; in [15], 103%; in [16], 102%; in assay [17], 90.7%; in assay [18], 86.3%. The results for the growth in assay [19] and in [20] were 101% and 104%, respectively.

`Cc1cc(C(=O)Nc2ncc(Cc3cccc(C(F)(F)F)c3)s2)c2ccccc2n1`: the growth in assay [1] was 17.3%; in assay [2], 8.85% (active); in [3], 18.1%; in [4] it was 44.7%; in assay [5], 18.5%; in assay [6], 26.7%. Moreover, the growth in assay [7] was 0.694% (active); in assay [8], 9.95% (active); in assay [9] it was 12.6%; in assay [10] it was 40.4%; in assay [11], -16% (active); in assay [12], 43.2%. Also, the growth is 47.7% in assay [13]; 29% in assay [14]; 49.5% in assay [15]; 28.1% in assay [16]; 13.3% in assay [17]; 0.174% (active) in assay [18]. In addition, the growth in assay [19] is 11.8%; in assay [20], 14.9%.
